Compound activity as filed in PubChem BioAssay.
Glyco luc inh – blocks N-linked glycosylation in D54 reporter cells; actives 0.23% (n = 360,000); AID 588692; D54 ERlucT glycosylation luciferase reporter, 24 h; percent of 100 nM tunicamycin response; reporter increase, % at 12.5 µM;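 active = mean luciferase reporter signal, scaled so untreated is 0 and the glycosylation-blocking control 100, at or above a set limit in every replicate; inconclusive = mean reaches the limit but not every replicate does; inactive = mean below the limit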;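 note: luciferase carries N-glycosylation sites so blocking glycosylation raises the light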
RAD54 branch – RAD54 (human) branch migration inhibition; inhibition, % at 10.4 µM; AID 602329; Q92698; actives 0.14% (n = 360,000); RAD54 Holliday junction branch migration, FAM/BHQ fluorescence;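 active = mean normalized replicate activity at least 40 and at least half of replicates scoring 40 or more; inconclusive = only one of the two criteria met; inactive = mean below 40 and under half of replicates reaching 40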;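 note: inhibitors cause a drop in the FAM fluorescence signal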
CFTR F508del cor – CFTR F508del correction in bronchial cells | AID 720511 | actives 0.36% (n = 350,000) | CFBE cells, YFP halide quenching; stimulated with forskolin plus potentiator P3; % fluorescence drop versus neutral controls | activity (quench increase), % at 7.58 µM;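 active = mean added fluorescence quench of at least 8% versus neutral control, with both replicates also reaching 8%; inconclusive = only one of the mean or replicate conditions met; inactive = mean below 8% and not both replicates reaching 8%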;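 note: cells transiently co-express mutant CFTR-F508del with the halide-sensitive YFP; corrector assay measuring rescue of mutant channel to the surface after 24 h compound exposure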
dFosB activator – enhances mouse delta FosB homodimer DNA binding; P13346; purified delta FosB, TAMRA-CDK5 oligo fluorescence polarization; percent of positive-control signal above neutral wells; activation, % at 25 µM; actives 0.99% (n = 340,000); AID 493131;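 active = mean activation above about 17%, with every replicate also reaching it, limit read from the data, passing the limit was not always enough; inconclusive = only one of the two conditions met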
Target sequence (P13346 whole entry, looked up): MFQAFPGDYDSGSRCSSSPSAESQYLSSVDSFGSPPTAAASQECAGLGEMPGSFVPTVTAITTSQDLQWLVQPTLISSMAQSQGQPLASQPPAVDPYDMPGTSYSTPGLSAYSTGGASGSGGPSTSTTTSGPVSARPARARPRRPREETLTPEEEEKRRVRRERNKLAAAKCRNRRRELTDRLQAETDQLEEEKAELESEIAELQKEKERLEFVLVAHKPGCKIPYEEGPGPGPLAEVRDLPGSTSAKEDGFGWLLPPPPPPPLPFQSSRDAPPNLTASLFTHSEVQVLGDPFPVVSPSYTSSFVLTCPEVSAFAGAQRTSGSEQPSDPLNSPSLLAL
RAD52 anneal inh – blocks human RAD52 DNA annealing | P43351 | recombinant RAD52 DNA annealing, FRET fluorescence | inhibition, % at 18.7 µM | actives 0.46% (n = 360,000) | AID 651710;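 active = every replicate showing at least 50% inhibition; inconclusive = mean inhibition at least 50% but not in every replicate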
PvdQ inh – blocks Pseudomonas aeruginosa PvdQ acylase activity; inhibition, % at 10 µM; actives 0.063% (n = 340,000); purified PvdQ acylase, fluorescence plate reader; in the data active = inhibition above about 30%, passing the limit was not always enough; inconclusive = no clear call, values can overlap the other calls
Hits are given with their value; - = inactive; ? = inconclusive; . = not tested or not shown. Shown are actives, neighbours in structure and some others; about 1.5% of the full set was active somewhere.

SMILES	Glyco luc inh	RAD54 branch	CFTR F508del cor	dFosB activator	RAD52 anneal inh	PvdQ inh
CCC(=O)N1[C@H](CN(CC)C(C)=O)[C@@H](c2ccc(-c3ccccc3)cc2)[C@@H]1CO	.	-	8.9	.	.	.
C[C@@H]1CN([C@H](C)CO)C(=O)Cc2cc(NS(=O)(=O)c3ccccc3)ccc2O[C@H]1CN(C)S(=O)(=O)c1cn(C)cn1	.	-	-	.	-	.
COc1cccc(S(=O)(=O)N2C[C@@H]3N[C@H](C2)C3c2ccc(-c3ccccc3C)cc2)c1 (stereo partly specified)	.	.	-	.	-	.
NC(=S)NN=Cc1nccc2ccccc12	-	-	9.7	-	-	-
O=c1c2cc(Br)ccc2[nH]c(=S)n1Cc1cccnc1	-	-	.	43	.	-
COc1ccc2cc(CN(CC3CCCO3)C(=S)Nc3ccccc3)c(=O)[nH]c2c1 (stereo unspecified)	-	.	10.3	-	-	-
C[C@@H]1CCCCO[C@@H](CN(C)S(C)(=O)=O)[C@H](C)CN([C@@H](C)CO)C(=O)c2cc(NC(=O)c3ccncc3)ccc2O1	.	-	-	.	.	.
O=C(COc1ccc(/C=C2/NC(=O)NC2=O)cc1)Nc1ccc(F)cc1	-	-	-	39.7	-	-
O=C(/C(=C/c1ccc(Cl)cc1)c1nc2ccccc2[nH]1)c1cccs1	-	.	.	-	.	-
CCCC(=O)Nc1ccc2c(c1)C(=O)N(C)[C@H]1CC[C@@H](CC(=O)O)O[C@@H]1CO2	.	-	-	.	-	.
O=C(N=Nc1c(O)[nH]c2ccccc12)c1cccc(S(=O)(=O)N2CCCCC2)c1	-	.	.	-	-	-
CC(C)NC(=O)Cn1c(SCC(=O)N2CCc3ccccc3C2)nc2ccccc21	-	-	.	-	.	-
CC(=O)Nc1ccc2c(c1)C(=O)N(C)[C@H]1CC[C@H](CC(=O)NCCCN3CCOCC3)O[C@H]1CO2	.	-	-	.	-	.
CN(C)CCCNC(=O)C[C@@H]1CC[C@H]2[C@@H](COC[C@H](O)CN2CC2CCCCC2)O1	.	.	-	.	65	.
CCN(CC)S(=O)(=O)c1cccc(C(=O)N/N=C/c2ccc([N+](=O)[O-])o2)c1	51.5	.	-	-	-	-
C[C@@H]1CN([C@H](C)CO)C(=O)c2cc(NS(=O)(=O)c3ccccc3)ccc2O[C@@H](C)CCCCO[C@H]1CN(C)Cc1ccc(C(=O)O)cc1	.	-	-	.	.	.
CC(=O)c1c(C)[nH]c(C(=O)Nc2ccccc2N2CCOCC2)c1C	-	-	-	-	-	-
Cc1ccc(S(=O)(=O)N2C[C@@H]3N[C@H](C2)[C@@H]3c2ccc(-c3cccc(C)c3)cc2)cc1	.	.	-	.	.	.
Cc1cc(=O)n2nc(N3CCCC(C(=O)NCc4ccc(F)cc4)C3)sc2n1 (stereo unspecified)	-	-	-	-	-	-
COc1ccc2c3c([nH]c2c1)[C@@H](CO)N(Cc1nccs1)CC31CCN(C(=O)C2CCC2)CC1	.	.	-	.	-	.
CCNC(=O)C[C@H]1CC[C@@H]2[C@@H](COc3ccc(NC(=O)c4cc(C)on4)cc3C(=O)N2C)O1	.	-	-	.	-	.
O=S(=O)([N-]c1nc2ccccc2nc1-n1cc[n+](Cc2ccccc2)c1)c1ccc(Cl)cc1	46.5	-	-	-	-	-
Cn1c2ccccc2c2cc(/C=N/NC(=O)c3ccc(N)cc3)ccc21	-	-	-	-	-	-
Cc1ccc(C(=O)C=Cc2ccc3c(c2)OCO3)c(C)c1	-	.	-	.	-	.
Cc1cccc(NC(=O)C2CCCN(S(=O)(=O)c3ccc4[nH]c(=O)ccc4c3)C2)c1 (stereo unspecified)	-	-	-	44.6	-	-
SMILES	Glyco luc inh	RAD54 branch	CFTR F508del cor	dFosB activator	RAD52 anneal inh	PvdQ inh
COc1ccc(CCNC(=O)/C(C#N)=C/c2ccc(OCC(=O)NCC3CCCO3)cc2)cc1OC (stereo unspecified)	-	.	-	-	-	35
NC(=O)c1cc(Cl)ccc1OCC(=O)NC1CC1	-	-	9.0	-	-	-
COc1cc(/C=C2/CCC/C(=C\c3cc(O)c(OC)c(Cl)c3)C2=O)cc(Cl)c1O	35	-	.	-	.	-
CCc1cccc(CC)c1NC(=O)CN1C2CCCC1CC(NC(=O)Nc1cccc(OC)c1)C2 (stereo unspecified)	39	.	-	-	-	-
COc1cc(C(=O)NCC2(c3ccccc3)CCCC2)cc(OC)c1OC	-	-	-	-	-	-
COc1ccc(/C(C)=N/NC(=O)c2ccncc2)cc1	-	-	-	-	-	-
COc1ccc2c3c([nH]c2c1)[C@H](CO)N(S(C)(=O)=O)CC31CCN(Cc2ccccc2)CC1	.	.	-	.	.	.
CN(C)c1ccc2nc3c(=O)[nH]c(=O)nc-3n(CC(O)C(O)C(O)CO)c2c1 (stereo unspecified)	-	-	-	117	-	-
Cc1ccc(-c2ccc([C@H]3[C@@H](CO)N4CCCCN(S(=O)(=O)c5cccc(C)c5)C[C@H]34)cc2)cc1	.	-	-	.	69.8	.
COc1ccc2c(c1)[C@H]1[C@H](CO2)[C@H](c2ccccc2)[C@]2(C)C(=O)Nc3cc(Cl)ccc3C(=O)N12	64	-	.	-	.	-
Cc1ccc(S(=O)(=O)NCc2ccccc2)cc1C(=O)N1CC(C)CC(C)C1 (stereo unspecified)	-	-	8.3	-	-	-
Cc1ccc(C2NC(=O)c3ccccc3N2)c(C)c1 (stereo unspecified)	-	.	10.9	-	-	-
COc1cccc(Cn2nnc(C(=O)Nc3ccc(C)cc3)c2N)c1	-	-	-	16	-	-
CCC(=O)N1CC2(CCN(C(=O)c3cccnc3)CC2)c2c([nH]c3cc(OC)ccc23)[C@H]1CO	.	.	-	.	-	.
Cn1cnc2nc[nH]c2c1=S	-	-	16	-	-	-
CNC[C@H]1OCCCC[C@@H](C)Oc2ccc(NC(=O)Nc3ccc(C(F)(F)F)cc3)cc2C(=O)N([C@@H](C)CO)C[C@H]1C	.	-	-	.	-	.
COc1ccc(C2(CNC(=O)c3cc(OC)c(OC)c(OC)c3)CCCC2)cc1OC	34.6	-	-	-	-	-
COc1ccc2c3c(n(C)c2c1)[C@@H](CO)NCC31CN(CC2CCOCC2)C1	.	.	-	.	74.9	.
Cc1cc(C)c(NC(=O)Cn2nnc(C(=O)NCCc3ccccc3)c2N)c(C)c1	-	-	.	-	.	-
C/C=C/c1cnc2c(c1)C(=O)N([C@@H](C)CO)C[C@@H](C)[C@@H](CN(C)Cc1ccncc1)O2	.	-	-	.	-	.
COc1cc2c(cc1OC)-c1c(OC)c(OC)cc3ccnc(c13)C2=O	-	88.2	-	-	-	-
COc1ccc2c3c(n(C)c2c1)[C@H](CO)NCC31CCN(S(=O)(=O)c2cccc(C)c2)CC1	.	.	-	.	54.7	.
c1coc(-c2nc3ccccc3s2)c1	-	-	11.3	-	-	-
O=C(CN1CCOCC1)NCC[C@@H]1CC[C@H](NC(=O)Nc2ccc(Cl)cc2)[C@@H](CO)O1	.	-	-	.	-	.
C[C@H](CO)N1C[C@H](C)[C@@H](CN(C)Cc2cccc(F)c2)Oc2ncc(C#CC(C)(C)O)cc2C1=O	.	.	-	.	.	.
